This note sets out measurements from PubChem BioAssay (NCATS).

Inconclusive results are not listed. Activity calls are given as the source filed them. Unless noted, calls follow the shape of the dose curve; as a rule, active = well fitted curve in the direction sought with a large enough effect; inconclusive = small, poorly fitted or top-dose-only effect, or another doubt; inactive = no such curve, though single readings can be large; an effect the other way counts as inactive or inconclusive.

The nature of assay [1]: Confirmation and Secondary Assay for Modulators of Hemoglobin Beta Chain Splicing at IVS2 705 locus (AID 930).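 Also: HeLa cells stably expressing the EGFP-705 splicing reporter; GFP fluorescence per well restored by corrected splicing of the IVS2-705 intron in EGFP; % of control where 0% means no effect.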 Put shortly: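 HeLa EGFP-705 reporter; 500 cells/well, o/n 37C 5% CO2; cpd 2 d; 488 ex/500-520 em laser scan; total peak GFP intensity/well. Ref: 500 nM […] antisense PNA.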
A short description of assay [2]: qHTS Assay for Lipid Storage Modulators (AID 1519; calls by dose curve; as to activity change, negative = inhibition: % is scaled to controls: 0 for no effect and ±100 for the full control effect). The note with it: Drosophila S3 cells, BODIPY lipid droplet/cell ratio, laser cytometry, cells loaded with oleic acid; for activity change, negative = inhibition: at 57.5 µM (top of the series). Put shortly:
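Cells seeded at 5,000 per well were treated with compounds over a concentration series and loaded with oleic acid (400 uM, as added). Lipid droplet fluorescence (488 nm excitation, 500-530 nm channel) was read by laser-scanning cytometry and normalized to 20 uM Triacsin C.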
For orientation: Quantitative high-throughput screening tests each substance at several concentrations.

A short description of assay [3]: qHTS profiling for inhibitors of Plasmodium falciparum proliferation (AID 504749). Also: potency is read from the fitted curve at half-maximal effect.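 As to activity, negative = inhibition: 0% = DMSO vehicle and full inhibition = artemisinin control.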 As to all read-outs here: nearly all actives have a fitted effect of over 60% in size. Conditions: P. falciparum in erythrocytes, SYBR Green DNA, 72 h; for activity, negative = inhibition: at 28.7 µM (top of the series). The gist of the method: (§1)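 SYBR Green fluorescence (ex 485 nm, em 535 nm) reports parasite DNA after 72 h compound exposure of infected red cells at 0.3% parasitemia, 2.5% hematocrit; signal normalized to 0.29 uM artemisinin and vehicle wells.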

The test system of a further assay is C2A. The description is as above. The note with it: P. falciparum in erythrocytes, SYBR Green DNA, 72 h; series mostly up to 12.8 µM. Put shortly:
as §1

Another assay relates to CP185. The description is as above. Conditions: P. falciparum in erythrocytes, SYBR Green DNA, 72 h; series mostly up to 12.8 µM. The gist of the method:
as §1

Another assay relates to CP201. Described as above. The note with it: P. falciparum in erythrocytes, SYBR Green DNA, 72 h; series mostly up to 12.8 µM. The gist of the method:
as §1

The test system of a further assay is CP211. Described as above. Conditions: P. falciparum in erythrocytes, SYBR Green DNA, 72 h; series mostly up to 12.8 µM. Put shortly: as §1
Another assay relates to CP238. Described as above. The note with it: P. falciparum in erythrocytes, SYBR Green DNA, 72 h; series mostly up to 12.8 µM. The gist of the method:
as §1

A further assay relates to CP262. The description is as above. The note with it: P. falciparum in erythrocytes, SYBR Green DNA, 72 h; series mostly up to 12.8 µM. Put shortly:
as §1

The next assay has as its system CP268. The description is as above. The note with it: P. falciparum in erythrocytes, SYBR Green DNA, 72 h; series mostly up to 12.8 µM. The gist of the method:
as §1

The next assay relates to CP269. Described as above. Conditions: P. falciparum in erythrocytes, SYBR Green DNA, 72 h; series mostly up to 12.8 µM. The gist of the method: as §1
A further assay relates to CP305. The description is as above. The note with it: P. falciparum in erythrocytes, SYBR Green DNA, 72 h; series mostly up to 12.8 µM. Put shortly:
as §1

Another assay relates to CP315. The description is as above. The note with it: P. falciparum in erythrocytes, SYBR Green DNA, 72 h; series mostly up to 12.8 µM. Put shortly: as §1
The test system of another assay is CP325. Described as above. The note with it: P. falciparum in erythrocytes, SYBR Green DNA, 72 h; series mostly up to 12.8 µM. Put shortly: as §1
A further assay concerns CP329. The description is as above. Conditions: P. falciparum in erythrocytes, SYBR Green DNA, 72 h; series mostly up to 12.8 µM. Put shortly: as §1
Another assay deals with PC15. The assay is described as above. Conditions: P. falciparum in erythrocytes, SYBR Green DNA, 72 h; series mostly up to 12.8 µM. Put shortly:
as §1

The subject of a further assay is PC49. The description is as above. Conditions: P. falciparum in erythrocytes, SYBR Green DNA, 72 h; series mostly up to 12.8 µM. The gist of the method: as §1
The target in assay [4] is Ubiquitin carboxyl-terminal hydrolase 1 (Homo sapiens) (UniProt O94782). Description: Inhibitors of USP1/UAF1: Pilot qHTS (AID 504865).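 Also: rhodamine fluorescence freed from ubiquitin-rhodamine substrate followed over time; top concentration of the series differs between compounds; % is scaled to controls: 0 for no effect and ±100 for the full control effect; nearly all actives have a fitted effect of over 35% in size.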 The gist of the method:
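USP1/UAF1 complex (1nM) preincubated with compound 15 min at room temperature, then Ub-Rho substrate (150nM final) added. Fluorescence read kinetically at 480/540 nm, 6 reads every 60 seconds. Buffer: 50mM HEPES pH 7.8, 0.5mM EDTA, 0.1 mg/ml BSA, 1mM TCEP, 0.01% Tween-20.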

Another assay deals with FAB9. The assay is described as follows: qHTS profiling for inhibitors of Plasmodium falciparum proliferation (AID 504749). Also: nearly all actives have a fitted effect of over 60% in size. Also: potency is read from the fitted curve at half-maximal effect.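 As to activity, negative = inhibition: 0% = DMSO vehicle and full inhibition = artemisinin control.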 The note with it: P. falciparum in erythrocytes, SYBR Green DNA, 72 h; series mostly up to 12.8 µM. The gist of the method: as §1
The subject of the next assay is JCK. The description is as above. Conditions: P. falciparum in erythrocytes, SYBR Green DNA, 72 h; series mostly up to 12.8 µM. Put shortly: as §1
The mark [5] stands for this setting: measured here: cell count channel max response.
Setting [6] is: measured here: lipid channel max response.

Ubiquitin carboxyl-terminal hydrolase 1 (Homo sapiens), sequence (O94782 whole entry, looked up): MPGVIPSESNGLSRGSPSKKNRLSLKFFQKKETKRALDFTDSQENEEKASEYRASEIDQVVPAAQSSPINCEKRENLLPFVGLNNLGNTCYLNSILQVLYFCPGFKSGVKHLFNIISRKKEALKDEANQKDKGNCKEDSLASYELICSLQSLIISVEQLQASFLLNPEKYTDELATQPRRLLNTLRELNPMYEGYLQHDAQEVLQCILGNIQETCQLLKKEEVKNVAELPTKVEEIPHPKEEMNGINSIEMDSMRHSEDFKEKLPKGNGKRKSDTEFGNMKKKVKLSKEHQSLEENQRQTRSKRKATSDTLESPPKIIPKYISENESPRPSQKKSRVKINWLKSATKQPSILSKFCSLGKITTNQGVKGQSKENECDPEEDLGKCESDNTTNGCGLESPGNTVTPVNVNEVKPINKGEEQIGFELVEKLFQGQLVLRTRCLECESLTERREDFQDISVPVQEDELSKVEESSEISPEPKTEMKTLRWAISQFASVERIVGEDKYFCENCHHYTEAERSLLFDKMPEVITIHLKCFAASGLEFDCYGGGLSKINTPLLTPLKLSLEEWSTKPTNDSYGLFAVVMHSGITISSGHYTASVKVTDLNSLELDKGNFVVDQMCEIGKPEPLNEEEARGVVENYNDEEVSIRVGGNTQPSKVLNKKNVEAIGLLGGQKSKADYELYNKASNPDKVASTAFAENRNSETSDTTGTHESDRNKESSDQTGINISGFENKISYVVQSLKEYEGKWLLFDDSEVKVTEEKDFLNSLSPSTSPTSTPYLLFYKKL

In the case of `COC1C=CO[C@@]2(C)Oc3c(C)c(O)c4c(O)c(c(C=NN5CCN(C)CC5)c(O)c4c3C2=O)NC(=O)/C(C)=C\C=CC(C)C(O)[C@@H](C)C(O)C(C)[C@H](OC(C)=O)C1C` (some centres not stated), in [1], the Potency entry is “inactive”. Also, the activity change, negative = inhibition in assay [2] is -0.247% (inactive). Also, the max response was found to be 7.61% in assay [2] (setting [5]) and 10.6% in assay [2] (setting [6]). For the same compound, the Potency in [3] (parasite line A) was 3.98 µM (active); in assay [3] (parasite line B) it was 3.98 µM (active); with C2A, 8.91 µM (active); in the assay with CP185, 3.16 µM (active); in the assay on CP201, 5.36 µM (active); in the assay on CP211, 4.26 µM (active). Besides, the Potency is 3.55 µM (active) in the assay on CP238; 2.13 µM (active) with CP262; 4.78 µM (active) in the assay with CP268; 4.26 µM (active) in the assay with CP269; 3.79 µM (active) with CP305; 4.78 µM (active) in the assay on CP315. Further, the Potency was 4.78 µM (active) with CP325, 3.38 µM (active) in the assay with CP329, 0.398 µM (active) in the assay on PC15 and 1.41 µM (active) with PC49.
Regarding `COc1cccc(-c2nc(NCCc3c[nH]c4ccc(OC)cc34)c3ccccc3n2)c1`, the Potency entry in assay [1] is “inactive”. Further, the activity change, negative = inhibition in assay [2] is 5.14% (inactive). The values for the max response in [2] (setting [5]) and in assay [2] (setting [6]) were -17.7% and -5.2%, respectively.
For the compound `CC[C@@]12CCCN3CCc4c(n(c5ccccc45)[C@](O)(C(=O)OC)C1)C32` (some centres not stated), the Potency result (in assay [1]; in assay [4]; in the assay on C2A; with CP185; with CP201; in the assay on CP211) was “inactive” throughout. The Potency result with CP238, in the assay with CP262, in the assay on CP268, with CP269, in the assay with CP305 and in the assay with CP315 was “inactive” each time. The Potency entry with CP325, with CP329, in the assay with FAB9, with JCK, with PC15 and in the assay with PC49 was “inactive” throughout. The activity change, negative = inhibition in [2] was 6.08% (inactive). For the same compound, the results for the max response in assay [2] (setting [5]) and in assay [2] (setting [6]) were 25.6% and 38.6%, respectively. Also, the activity, negative = inhibition is 4.65% (inactive) in assay [3] (parasite line A) and -5.85% (inactive) in [3] (parasite line B).
Consider `CC1(C)SC2C(N3C(=O)C(c4ccccc4)NC3(C)C)C(=O)N2C1C(=O)O` (configuration not stated), for which the Potency result (in assay [1]; in the assay with C2A; with CP185; with CP201; in the assay on CP211; in the assay on CP238) was “inactive” throughout. For the same compound, the Potency entry in the assay on CP262, with CP268, in the assay on CP269, with CP305, in the assay with CP315 and in the assay on CP325 was “inactive” each time. For the same compound, the Potency result in the assay with CP329, with FAB9, with JCK, in the assay with PC15 and in the assay with PC49 was “inactive” each time. For the same compound, the activity change, negative = inhibition in assay [2] is 8.56% (inactive). Besides, the results for the max response in [2] (setting [5]) and in [2] (setting [6]) were 12.6% and 31%, respectively. Further, the activity, negative = inhibition in assay [3] (parasite line A) was -1.6% (inactive); in assay [3] (parasite line B) it was 9.57% (inactive).
`CNC1C(OC2C(O[C@@H]3C(O)C(O)[C@@H](N=C(N)N)C(O)C3N=C(N)N)OC(C)[C@@]2(O)CO)OC(CO)C(O)C1O` (some centres not stated): the Potency result (in [1]; in assay [4]; in the assay on C2A; in the assay on CP185; in the assay on CP201; in the assay with CP211) was “inactive” throughout. The Potency entry in the assay on CP238, in the assay with CP262, in the assay on CP268, with CP269, in the assay on CP305 and in the assay with CP315 was “inactive” throughout. The Potency result in the assay on CP325, with CP329, in the assay on FAB9, in the assay on JCK, with PC15 and in the assay with PC49 was “inactive” each time. Also, the activity change, negative = inhibition in assay [2] was 8.79% (inactive). The results for the max response in assay [2] (setting [5]) and in assay [2] (setting [6]) were 13.3% and 25.4%, respectively. Moreover, the figures for the activity, negative = inhibition in [3] (parasite line A) and in assay [3] (parasite line B) were 9.26% (inactive) and 13.4% (inactive), respectively.
